From PubChem BioAssay (Tox21)
Results filed as inconclusive are left out. Activity calls are given as the source filed them. Unless noted, calls come from the whole dose curve; as a rule, active = well fitted curve in the direction sought with a large enough effect in the repeat runs; inconclusive = weak or mixed curves; inactive = no such curve, though single readings can be large; an effect the other way counts as inactive or inconclusive.

Experiments:
[1] = qHTS assay to identify small molecule agonists of the peroxisome proliferator-activated receptor delta (PPARd) signaling pathway - cell viability counter screen (AID 743211); note: nearly all actives have a fitted effect of over 55% in size
How it was run: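 HEK293H PPARd-bla, 3000 cells/well; 5 h preincubation 37C/5% CO2; cpd in DMSO, 17 h 37C; B/G FRET substrate 2 h RT; CellTiter-Glo 30 min RT, luminescence.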

[2] = qHTS assay to identify small molecule antagonists of the peroxisome proliferator-activated receptor delta (PPARd) signaling pathway - cell viability counter screen (AID 743213); note: nearly all actives have a fitted effect of over 50% in size
How it was run: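 HEK293H cells with the PPARd UAS-bla reporter, co-treated 17 h at 37 C with compounds and L165041 (300 nM final), were lysed with CellTiter-Glo. Luminescence indicated viable cell content.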

[3] = qHTS assay to identify small molecule agonists of the farnesoid-X-receptor (FXR) signaling pathway - cell viability counter screen (AID 743218); note: nearly all actives have a fitted effect of over 45% in size
How it was run: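 FXR-UAS-bla HEK 293T cells, plated 5 h at 37 C, were exposed to compounds for 16 h at 37 C. CellTiter-Glo was then added to the same wells as the bla readout; luminescence read after 30 min at room temperature.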

[4] = qHTS assay to identify small molecule antagonists of the farnesoid-X-receptor (FXR) signaling pathway - cell viability counter screen (AID 743221; active = well fitted cell-killing curve with a large enough effect in the repeat runs, not every such curve was filed as active; note: nearly all actives have a fitted effect of over 50% in size)
How it was run: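 Luminescence from CellTiter-Glo measures cytotoxicity in GeneBLAzer FXR-UAS-bla HEK 293T cells. Cells were exposed to compounds with 50 uM chenodeoxycholic acid (final) for 16 h at 37 C, in wells also used for the reporter readout.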

[5] = molecular target: Vitamin D3 receptor (Homo sapiens) (UniProt P11473); test: qHTS assay to identify small molecule antagonists of the vitamin D receptor (VDR) signaling pathway (AID 743223; active = well fitted inhibition curve with a large enough effect in the signal ratio in the repeat runs, not every such curve was filed as active; the % refers to the signal ratio)
How it was run: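 Antagonist mode uses 1alpha,25-dihydroxyvitamin D3 at 3 nM final as stimulus. VDR-bla cells receive compounds in DMSO, incubate 16 h at 37C, then a beta-lactamase FRET substrate for 2 h at room temperature before fluorescence measurement.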

[6] = qHTS assay to identify small molecule agonists of the vitamin D receptor (VDR) signaling pathway - cell viability counter screen (AID 743224); note: series mostly up to about 63 µM; nearly all actives have a fitted effect of over 50% in size
How it was run: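 VDR-bla cells were preincubated 4 h at 37C/5% CO2, then exposed to compounds for 16 h. After the 2 h room-temperature bla FRET read, CellTiter-Glo was added to the same wells and luminescence read after 30 min.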

[7] = qHTS assay to identify small molecule antagonists of the vitamin D receptor (VDR) signaling pathway - cell viability counter screen (AID 743225); note: nearly all actives have a fitted effect of over 50% in size
How it was run: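 Read-out: CellTiter-Glo luminescence measured 30 min after reagent addition at room temperature. Cells were VDR-bla HEK 293T exposed 16 h at 37C, 5% CO2, to compound with 3 nM final calcitriol agonist.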

[8] = qHTS assay to identify small molecule agonists of the NFkB signaling pathway - cell viability counter screen (AID 1159515; calls by dose curve; note: series mostly up to about 61 µM; nearly all actives have a fitted effect of over 55% in size)
How it was run: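 NFkB-bla ME-180 cells, 2,000/well, were plated overnight at 37 C, 5% CO2, then exposed to compounds in DMSO for 5 hr. After the bla FRET read, CellTiter-Glo was added to the same wells; luminescence was read after 30 min at room temperature.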

[9] = qHTS assay to identify small molecule agonists of the endoplasmic reticulum stress response signaling pathway (AID 1159516; active = well fitted activation curve with a large enough effect in the signal ratio in the repeat runs, not every such curve was filed as active; the % refers to the signal ratio)
How it was run: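 CellSensor ESRE-bla HeLa cells, carrying a beta-lactamase reporter driven by the ER stress response element, were plated overnight and exposed to compounds for 5 hr at 37 C. Reporter activity was read as FRET substrate fluorescence after 2 hr at room temperature.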

[10] = qHTS assay to identify small molecule agonists of the endoplasmic reticulum stress response signaling pathway - cell viability counter screen (AID 1159517; calls by dose curve)
How it was run: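 Counter-screen wells were identical to the reporter wells. Cells were plated at 1,500 per well and dosed for 5 hr, then read for luminescence 30 min after CellTiter-Glo addition.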

[11] = qHTS assay to identify small molecule antagonists of the retinoid-related orphan receptor gamma (ROR-gamma) signaling pathway - cell viability counter screen (AID 1159520); note: nearly all actives have a fitted effect of over 50% in size
How it was run: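 Tet-on ROR gamma CHO cells were given compounds for 2 hr, then doxycycline hyclate at 1 uM final, and incubated 16 hr at 37 C. Viability was measured as ATP content by CellTiter-Glo luminescence.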

[12] = molecular target: Nuclear receptor ROR-gamma (Homo sapiens) (UniProt P51449); test: qHTS assay to identify small molecule antagonists of the retinoid-related orphan receptor gamma (ROR-gamma) signaling pathway (AID 1159521)
How it was run: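 CHO Tet-on RORγ, RORE-luc reporter. Cpd 2 h pre-incubation, then dox hyclate 1 uM final, 16 h, 37 C/5% CO2. ONE-Glo luminescence; decrease = antagonist.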

[13] = qHTS assay to identify small molecule agonists of the AP-1 signaling pathway - cell viability counter screen (AID 1159525; calls by dose curve; note: nearly all actives have a fitted effect of over 55% in size)
How it was run: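 AP-1-bla ME-180 cells in Opti-MEM with 0.5% dialyzed FBS, compound exposure 5 h at 37 C in 15-point titration. Viability read in the same wells as ATP content by CellTiter-Glo luminescence, normalised to tetra-n-octylammonium bromide and DMSO controls.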

[14] = qHTS assay to identify small molecule agonists of the AP-1 signaling pathway (AID 1159526; calls by dose curve)
[15] = molecular target: Retinoic acid receptor RXR-alpha (Homo sapiens) (UniProt P19793); test: qHTS assay to identify small molecule agonists of the RXR signaling pathway (AID 1159527; calls by dose curve; note: nearly all actives have a fitted effect of over 35% in size)
How it was run: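 Read-out: beta-lactamase FRET ratio (405 nm excitation, 460 and 530 nm emission) after 2 hr substrate loading at room temperature. Cells were RXR-alpha-UAS-bla HEK 293T treated with compounds for 16 hr in 2% charcoal-stripped FBS medium.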

[16] = molecular target: Bile acid receptor (Homo sapiens) (UniProt Q96RI1); test: qHTS assay to identify small molecule antagonists of the farnesoid-X-receptor (FXR) signaling pathway (AID 743217; active = well fitted inhibition curve with a large enough effect in the signal ratio in the repeat runs, not every such curve was filed as active; the % refers to the signal ratio)
How it was run: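 FXR-UAS-bla HEK 293T cells pre-incubated 5 h at 37 °C, then exposed to compounds with chenodeoxycholic acid (50 uM final) for 16 h at 37 °C. Beta-lactamase reporter read by LiveBLAzer B/G FRET substrate fluorescence after 2 h at room temperature.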

[17] = molecular target: Bile acid receptor (Homo sapiens) (UniProt Q96RI1); test: qHTS assay to identify small molecule agonists of the farnesoid-X-receptor (FXR) signaling pathway (AID 743220; active = well fitted activation curve with a large enough effect in the signal ratio in the repeat runs, not every such curve was filed as active; the % refers to the signal ratio)
How it was run: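 Beta-lactamase reporter under UAS control in GeneBLAzer FXR HEK 293T cells (5000/well) measured with LiveBLAzer FRET substrate after 2 h at room temperature. Compound exposure lasted 16 h at 37C.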

[18] = molecular target: Vitamin D3 receptor (Homo sapiens) (UniProt P11473); test: qHTS assay to identify small molecule agonists of the vitamin D receptor (VDR) signaling pathway (AID 743222; calls by dose curve)
How it was run: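 VDR-bla cells were plated 4 h at 37C/5% CO2, then exposed to compounds in DMSO for 16 h. After LiveBLAzer B/G FRET substrate addition and 2 h at room temperature, beta-lactamase reporter fluorescence was read.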

[19] = molecular target: Peroxisome proliferator-activated receptor delta (Homo sapiens) (UniProt Q03181); test: qHTS assay to identify small molecule agonists of the peroxisome proliferator-activated receptor delta (PPARd) signaling pathway (AID 743212; calls by dose curve)
How it was run: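 Quantitative high-throughput agonist screen in a HEK293H beta-lactamase reporter line under UAS control. Compounds in DMSO, at 37 C. Fluorescence read after 2 h with FRET substrate at room temperature.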

[20] = molecular target: Peroxisome proliferator-activated receptor delta (Homo sapiens) (UniProt Q03181); test: qHTS assay to identify small molecule antagonists of the peroxisome proliferator-activated receptor delta (PPARd) signaling pathway (AID 743215; active = well fitted inhibition curve with a large enough effect in the signal ratio in the repeat runs, not every such curve was filed as active; the % refers to the signal ratio;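 note: cells stimulated with agonist L165041 at 300 nM final during compound exposure; series mostly up to about 62 µM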)
How it was run: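 PPARd UAS-bla HEK293H cells were pre-incubated 5 h at 37 C, then given test compounds in DMSO plus agonist L165041 (300 nM final). After 17 h at 37 C, beta-lactamase FRET substrate was added; fluorescence read after 2 h at room temperature.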

Measured: Potency

Chain of Bile acid receptor (Homo sapiens) (Q96RI1 whole entry, looked up): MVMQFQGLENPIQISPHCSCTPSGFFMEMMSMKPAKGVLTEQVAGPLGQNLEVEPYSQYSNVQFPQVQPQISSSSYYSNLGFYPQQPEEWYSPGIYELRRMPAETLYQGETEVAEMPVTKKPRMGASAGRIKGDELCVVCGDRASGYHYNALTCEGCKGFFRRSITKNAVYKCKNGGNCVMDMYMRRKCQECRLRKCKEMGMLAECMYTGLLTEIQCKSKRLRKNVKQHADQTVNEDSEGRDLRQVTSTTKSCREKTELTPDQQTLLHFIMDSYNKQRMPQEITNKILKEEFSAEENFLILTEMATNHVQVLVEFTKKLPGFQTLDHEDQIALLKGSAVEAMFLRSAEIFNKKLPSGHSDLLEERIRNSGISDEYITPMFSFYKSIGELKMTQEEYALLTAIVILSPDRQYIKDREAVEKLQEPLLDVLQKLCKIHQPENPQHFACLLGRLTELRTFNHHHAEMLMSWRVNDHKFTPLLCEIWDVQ
Chain of Retinoic acid receptor RXR-alpha (Homo sapiens) (P19793 whole entry, looked up): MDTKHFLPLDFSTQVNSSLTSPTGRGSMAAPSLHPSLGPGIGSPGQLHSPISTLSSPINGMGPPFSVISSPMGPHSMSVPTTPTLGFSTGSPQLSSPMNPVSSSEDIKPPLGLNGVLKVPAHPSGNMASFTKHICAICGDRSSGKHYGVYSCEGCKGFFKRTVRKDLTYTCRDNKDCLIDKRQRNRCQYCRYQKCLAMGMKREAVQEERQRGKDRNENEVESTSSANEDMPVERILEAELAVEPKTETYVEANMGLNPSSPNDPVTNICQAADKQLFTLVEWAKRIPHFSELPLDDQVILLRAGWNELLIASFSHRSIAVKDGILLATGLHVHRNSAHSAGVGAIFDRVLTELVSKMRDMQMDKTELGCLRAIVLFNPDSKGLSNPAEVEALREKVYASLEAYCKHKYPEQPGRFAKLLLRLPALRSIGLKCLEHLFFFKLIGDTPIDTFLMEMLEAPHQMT
Chain of Vitamin D3 receptor (Homo sapiens) (P11473 whole entry, looked up): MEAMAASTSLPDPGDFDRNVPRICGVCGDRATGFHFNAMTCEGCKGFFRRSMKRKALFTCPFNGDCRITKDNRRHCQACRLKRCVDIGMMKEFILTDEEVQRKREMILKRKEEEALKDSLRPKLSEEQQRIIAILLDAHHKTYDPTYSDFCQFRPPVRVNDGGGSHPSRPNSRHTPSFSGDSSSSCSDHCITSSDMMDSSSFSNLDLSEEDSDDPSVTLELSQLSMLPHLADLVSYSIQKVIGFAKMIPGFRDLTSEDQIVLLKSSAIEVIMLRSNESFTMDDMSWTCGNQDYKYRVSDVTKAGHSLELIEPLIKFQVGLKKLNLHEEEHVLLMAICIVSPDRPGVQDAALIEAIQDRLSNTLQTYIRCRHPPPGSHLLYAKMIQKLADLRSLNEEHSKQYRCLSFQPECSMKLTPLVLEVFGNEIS
Chain of Peroxisome proliferator-activated receptor delta (Homo sapiens) (Q03181 whole entry, looked up): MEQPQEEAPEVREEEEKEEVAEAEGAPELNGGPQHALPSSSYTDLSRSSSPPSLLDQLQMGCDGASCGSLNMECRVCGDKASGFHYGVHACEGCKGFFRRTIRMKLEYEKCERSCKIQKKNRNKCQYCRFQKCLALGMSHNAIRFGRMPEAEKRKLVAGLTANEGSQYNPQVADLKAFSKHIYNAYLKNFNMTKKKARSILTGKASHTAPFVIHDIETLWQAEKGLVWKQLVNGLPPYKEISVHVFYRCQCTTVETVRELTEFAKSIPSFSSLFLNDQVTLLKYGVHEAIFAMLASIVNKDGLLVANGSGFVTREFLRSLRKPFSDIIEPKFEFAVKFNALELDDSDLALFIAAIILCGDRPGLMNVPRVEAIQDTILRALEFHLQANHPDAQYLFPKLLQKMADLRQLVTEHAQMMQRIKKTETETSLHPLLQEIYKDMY

CN1CCCC1=O
inactive: [1] | [2] | [3] | [4] | [5] | [6] | [7] | [8] | [9] | [10] | [11] | [12] | [13] | [14] | [15]

NC(N)=S
inactive: [1] | [2] | [16] | [3] | [17] | [4] | [18] | [5] | [6] | [7] | [8] | [9] | [10] | [11] | [12] | [13] | [14] | [15]

COC(=O)CCCCC(=O)OC
inactive: [1] | [19] | [2] | [20] | [16] | [3] | [17] | [4] | [18] | [5] | [6] | [8] | [9] | [11] | [12] | [13] | [14] | [15]

C[n+]1ccn(CCO)c1
inactive: [1] | [2] | [3] | [4] | [18] | [5] | [6] | [7] | [8] | [9] | [10] | [11] | [12] | [13] | [14] | [15]

CCc1cccc(CC)c1N
inactive: [1] | [2] | [20] | [3] | [6] | [7] | [8] | [9] | [10] | [11] | [12] | [13] | [14] | [15]

COc1ccccc1[N+](=O)[O-]
inactive: [1] | [2] | [16] | [3] | [17] | [18] | [5] | [6] | [7] | [8] | [9] | [10] | [11] | [12] | [13] | [14] | [15]

COc1c2ccoc2cc2oc(=O)ccc12
inactive: [1] | [2] | [3] | [18] | [5] | [6] | [7] | [8] | [9] | [10] | [11] | [12] | [13] | [14] | [15]

C[Si](C)(C)N[Si](C)(C)C
inactive: [1] | [2] | [3] | [18] | [6] | [7] | [8] | [9] | [10] | [11] | [12] | [13] | [14] | [15]

OCCOCCOCCOCCOCCO
inactive: [1] | [2] | [3] | [4] | [5] | [6] | [8] | [9] | [10] | [11] | [12] | [13] | [14] | [15]
